# AmpC nodet inh – blocks E. coli AmpC beta-lactamase in absence of detergent. P00811. AmpC nitrocefin hydrolysis, absorbance 480 nm, no detergent. Potency, µM (series often up to 28.7 µM), for inactives: top-dose activity change, negative = inhibition. 71,000 compounds, 1.8% hits. AID 585; further: % of control where 0% means no effect
# Target sequence (P00811 whole entry, looked up): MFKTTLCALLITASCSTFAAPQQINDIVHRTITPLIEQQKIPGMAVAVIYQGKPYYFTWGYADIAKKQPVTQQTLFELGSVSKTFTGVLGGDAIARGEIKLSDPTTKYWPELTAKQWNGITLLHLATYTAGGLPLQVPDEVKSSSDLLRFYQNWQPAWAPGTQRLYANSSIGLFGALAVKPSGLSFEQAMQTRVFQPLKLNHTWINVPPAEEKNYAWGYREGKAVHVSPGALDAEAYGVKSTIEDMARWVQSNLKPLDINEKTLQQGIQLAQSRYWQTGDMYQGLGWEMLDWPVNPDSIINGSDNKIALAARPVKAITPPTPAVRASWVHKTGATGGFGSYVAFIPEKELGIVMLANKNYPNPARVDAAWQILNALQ
#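 AmpC, 20 mM phosphate pH 7.0; 15 min cpd preinc, RT; start with nitrocefin (800 uM stock); A480 kinetic read, 20 s intervals, 4 min. No-enzyme wells = negative control.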
# AmpC det inh – blocks E. coli AmpC beta-lactamase in presence of detergent; P00811; purified AmpC, nitrocefin hydrolysis with detergent; Potency, µM (top dose mostly 28.7 µM), for the others: at the top dose activity change, negative = inhibition; 71,000 compounds, 0.09% hits; active means well fitted curve in the direction sought with a large enough effect; inconclusive means small, poorly fitted or top-dose-only effect; further: on the % scale 0 is the no-effect control and ±100 the full control effect
#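 E. coli AmpC (5.3 nM) in 20 mM phosphate pH 7.0 with 0.01% Triton X-100, preincubated 15 min RT with compound; nitrocefin (2 uL of 800 uM stock) hydrolysis followed by 480 nm absorbance every 20 s over 4 min.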
# Prx2 Sm inh – Schistosoma mansoni Prx2 inhibition. AID 448. S. mansoni Prx2 activity coupled to TGR/GSH (TGR is thioredoxin glutathione reductase), NADPH fluorescence loss, qHTS. 65,000 compounds, 0.07% hits. Potency, µM
#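 Purified S. mansoni TGR and Prx2 in pH 7.4 phosphate buffer with EDTA and Tween-20 were preincubated with compounds for 15 min. Further NADPH/GSH was added, then a 2.5 mM H2O2 aliquot initiated turnover, followed kinetically by NADPH fluorescence.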
# LT uptake inh – inhibitors of anthrax lethal toxin internalization. Potency, µM (highest dose often 40 µM), inactives show at the top dose activity change, negative = inhibition, most hits filed as inhibitors. AID 912. 70,000 compounds, 0.67% hits. Cells, anthrax lethal toxin internalization, FRET ratio (460/530); further: on the % scale 0 is the no-effect control and ±100 the full control effect; nearly all actives have a fitted effect of over 50% in size
# Active calls of the source: *; ? = inconclusive; . = not tested or not shown; [ ] = another dose, or the depositor's remark. An excerpt weighted towards active compounds, which were near 2.4% of everything screened. Unless noted, the call rests on the fitted dose curve. Potency means the concentration at half of the fitted maximal effect.
SMILES,AmpC nodet inh,AmpC det inh,Prx2 Sm inh,LT uptake inh
CN(C)c1ccc(-c2ccc3ncnc(N(C)Cc4ccco4)c3c2)cc1,38%,-2%,>57,10µM*
CCOc1ccc(N(CC(=O)N2CCc3ccccc32)S(=O)(=O)c2c(C)noc2C)cc1,3.2µM*[single pt active],17%,>57,?
c1ccc(C(c2ccccc2)N2CCCC3(CCNCC3)C2)cc1,46%,-4%,>57,-27%
N#Cc1sc2nc3c(c(-c4ccco4)c2c1N)CCCC3,13µM*[single pt active],10%,>57,-14%
c1ccc(B2OC[C@@H]3OB(c4ccccc4)O[C@H]([C@@H]4COB(c5ccccc5)O4)[C@@H]3O2)cc1,-44%[5.75 µM],1.6µM*,>57,5%[8 µM]
CCOCCCN(C(=O)CNC(=O)c1ccco1)C(C(=O)NC1CCCC1)c1ccccc1C (stereo not drawn),17%,8%,>57,?
CCN(CC)S(=O)(=O)c1ccc(C(=O)OCCN2C(=O)CCC2=O)cc1,4µM*[single pt active],11%,>57,3%
N#C/C(C(=O)N1CCOCC1)=C1\Nc2ccccc2S1,-7%,-2%,>57,-2%
Cc1nccn1CC(O)COC1CCCCC1 (stereo not drawn),3%,10%,>57,3%
O=C(NCc1cccnc1)C1c2ccccc2C(=O)N1C1CCCC1 (stereo not drawn),4µM*[single pt active],14%,>57,-5%
Cn1cnnc1SCC(=O)Nc1sc2c(c1C(N)=O)CCC2,10µM*,-8%,>57,?
COc1ccccc1-c1cc(C(F)(F)F)nc(S(=O)(=O)CCCC(=O)N2CCOCC2)n1,83%,-2%,>57,1.6µM*
Cc1c(Nc2ncnc3c2cnn3-c2ccccc2)c(=O)n(-c2ccccc2)n1C,8%,-5%,>57,0%
O=C(NCCN1C(=O)C2C3C=CC(C3)C2C1=O)Nc1ccc(Br)cc1 (stereo not drawn),4µM*[single pt active],14%,>57,-13%
O=C(C1CCC(CNc2c(N3CCCCC3)c(=O)c2=O)CC1)N1CCN(c2ccccn2)CC1 (stereo not drawn),4µM*[single pt active],11%,>57,-1%
COc1ccc(S(=O)(=O)Cc2ccc(C(=O)NC3CC3)o2)cc1,0%,4%,>57,9%
Oc1cc(Cl)c(Cl)cc1Cl,-18%,6%,.,?
COc1ccc(NC(=O)NCCCN2CCc3ccccc3C2)cc1,4µM*[single pt active],14%,>57,-9%
Cc1cc(NC(=O)Cc2cccs2)no1,13µM*,-5%,>57,-2%
Cc1ccc(NC(=O)C2CCCN(S(=O)(=O)c3ccc4c(c3)oc(=O)n4C)C2)nc1 (stereo not drawn),4µM*[single pt active],14%,>57,3%
O=C(Oc1ccc2c3c(c(=O)oc2c1)CCCC3)c1ccco1,2%,6%,55*,?
Cc1ccc(CNC(=O)CN2CCC(C(N)=O)CC2)cc1,-1%,12%,>57,-2%
N#Cc1cn(-c2ccccc2)nc1-c1ccccc1,-13%,2%,>57,-6%
O=C(Nc1ccc(S(=O)(=O)NCc2ccccc2)cc1)Nc1ccc2c(c1)OCO2,10µM*,-2%,>57,?
C=C(C)c1cccc(C(C)(C)NC(=O)N2CCN(c3ccccn3)CC2)c1,4µM*[single pt active],14%,>57,-22%
SMILES,AmpC nodet inh,AmpC det inh,Prx2 Sm inh,LT uptake inh
COc1ccc(C(=O)CCC(=O)N2CCN(c3ccc(N4CCOCC4)nn3)CC2)cc1,68%,10%,>57,5%
COc1ccccc1S(=O)(=O)Cc1ccc(C(=O)N2CCCC2)o1,22%,11%,>57,6%
N#CC1=C2SCN(c3ccc(F)cc3)CN2C(=O)CC1c1cccc(F)c1 (stereo not drawn),4µM*[single pt active],9%,>57,-17%
Nc1ccc(O)c(-c2nc3ccccc3s2)c1,0.4µM*,7%,>57,?
CCN(CCNC(=O)CCCn1nc(C)n2c(cc3sccc32)c1=O)c1ccccc1,72%,8%,>57,-12%
Cc1ccc(C)c(OCCCC(C)(C)C(=O)O)c1,-10%,7%,>57,?
COc1ccc(OCC(O)CN2CCCCC2)cc1 (stereo not drawn),4µM*[single pt active],11%,>57,-9%
CN(CCNC(=O)c1cn(C)c2ccc(S(=O)(=O)N(C)C)cc2c1=O)CCc1ccccc1,4µM*[single pt active],14%,>57,-13%
COc1cc2c(=O)n(-c3ccc(C)cc3)c(=O)n(CC(=O)c3ccc4c(c3)OCO4)c2cc1OC,119%,-4%,>57,5%
Cn1nc(-c2ccc(Cl)cc2)c2cc(C(=O)NCCCN3CCOCC3)sc21,124%,13%,>57,2.5µM*
O=C(Nc1nccs1)C1(S(=O)(=O)c2ccc(Cl)cc2)CC1,4%,-3%,>57,8%
CCOC(=O)c1cc2ccc(OC(=O)c3ccco3)cc2oc1=O,13%,-3%,>57,?
